About 79,000 compounds went through this panel and 15% of them were active in at least one assay; those are over-represented in the sample as a whole. Unmarked numbers belong to inactive results. Active and inactive are the calls of the source. Cut-off read from the data, not from the text of the source: active = growth inhibition above about 70%; inactive = the rest.
Key:
[1] = NCI Yeast Anticancer Drug Screen. Data for the rad50 strain (AID 155);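 note: 0% = growth of vehicle-only cultures of the same strain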; details: S. cerevisiae rad50 strain growth inhibition, active compounds read high
How it was run: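 Inhibition values express reduced yeast growth in compound-treated cultures relative to vehicle-treated controls.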

[2] = NCI Yeast Anticancer Drug Screen. Data for the mec2-1 strain (AID 157); details: S. cerevisiae mec2-1 strain, active compounds read high
How it was run: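 Test agents were screened against the mec2-1 yeast strain, with defined DNA repair or cell cycle alteration. Growth was scored as inhibition against vehicle-only controls.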

[3] = NCI Yeast Anticancer Drug Screen. Data for the sgs1 mgt1 strain (AID 161);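 note: 0% = growth of cultures given vehicle only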; details: S. cerevisiae sgs1 mgt1 strain, active compounds read high
How it was run: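 Read-out: growth inhibition vs vehicle controls. Cells: mutant yeast strain deficient in DNA damage repair.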

[4] = NCI Yeast Anticancer Drug Screen. Data for the cln2 rad14 strain (AID 165);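 note: 0% = growth equal to vehicle treated cultures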; details: S. cerevisiae cln2 rad14 strain, active compounds read high
How it was run: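 Growth of compound-exposed yeast (cln2 rad14 genotype) measured and expressed as inhibition relative to vehicle.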

[5] = NCI Yeast Anticancer Drug Screen. Data for the bub3 strain (AID 167); details: S. cerevisiae bub3 mutant strain, active compounds read high
How it was run: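 Steps: expose the mutant yeast strain to compound; grow alongside vehicle-treated cultures; measure growth; express inhibition against the vehicle cultures.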

[6] = NCI Yeast Anticancer Drug Screen. Data for the mlh1 rad18 strain (AID 175); details: S. cerevisiae mlh1 rad18 strain growth inhibition, active compounds read high
How it was run: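 In this whole-cell yeast screen, a strain with altered DNA damage repair is challenged with compound, and its growth is measured against matched vehicle-treated controls.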

[7] = at 5.0 µM (retest, dose inferred, filed as 0.5)
[8] = at 50.0 µM (retest, dose inferred, filed as 5.0)

| Compound | growth inhibition [1, 7] [%] | growth inhibition [1, 8] | growth inhibition ([1]; at 50.0 µM) | growth inhibition [2, 7] [%] | growth inhibition [2, 8] | growth inhibition ([2]; at 50.0 µM) | growth inhibition [3, 7] [%] | growth inhibition [3, 8] | growth inhibition ([3]; at 50.0 µM) | growth inhibition [4, 7] | growth inhibition [4, 8] | growth inhibition ([4]; at 50.0 µM) | growth inhibition [5, 7] [%] | growth inhibition [5, 8] | growth inhibition ([5]; at 50.0 µM) | growth inhibition [6, 7] | growth inhibition [6, 8] | growth inhibition ([6]; at 50.0 µM) |
| --- | --- | --- | --- | --- | --- | --- | --- | --- | --- | --- | --- | --- | --- | --- | --- | --- | --- | --- |
| CC1(C)CC(N(C(=O)/C=C/c2ccc([N+](=O)[O-])o2)C2CCCCC2)CC(C)(C)N1 | -5 | 97% (active) | 5.6% | -3 | 98% (active) | 13.9% | -2 | 99% (active) | 40.2% | -6% | 97% (active) | 25.1% | -4 | 99% (active) | 7.95% | -1% | 97% (active) | 85% (active) |
| COc1c2c(c(C)c3ccc4ccccc4c13)CCN=C2 | -11 | 93% (active) | 80.2% (active) | -4 | 95% (active) | 43.3% | -5 | 96% (active) | 88.2% (active) | -9% | 83% (active) | 13.4% | 10 | 96% (active) | 79.2% (active) | -9% | 93% (active) | 79.9% (active) |
| O=C(c1c(F)c(F)c(F)c(F)c1F)n1c(=S)n(C(=O)c2c(F)c(F)c(F)c(F)c2F)c2ccccc21 | 11 | 96% (active) | 42% | 19 | 90% (active) | 71.4% (active) | 14 | 93% (active) | 62.3% | -2% | 53% | 8.45% | 2 | 91% (active) | 49.1% | 29% | 95% (active) | 86.1% (active) |
| CCC(=O)C(=O)CC1CC(c2ccco2)=Nc2ccccc2S1 (stereo not given) | 9 | 97% (active) | -0.45% | 13 | 98% (active) | 5.65% | 28 | 94% (active) | 22.6% | 6% | 97% (active) | -24.4% | 14 | 96% (active) | 6.35% | 14% | 98% (active) | 18.5% |
| OCc1cc2c([nH]c3ccccc32)c(C(O)CO)n1 (stereo not given) | -2 | -6% | 92.9% (active) | 0 | -3% | 94.5% (active) | -2 | -3% | 94.5% (active) | 0% | -1% | 92.7% (active) | 2 | -2% | 93.3% (active) | 1% | -4% | -68.3% |
| C/C=C(\C)[C@H](O)C(COCc1ccccc1)NS(=O)(=O)c1ccc(C)cc1 (stereo not given in full) | -5 | 44% | 30.1% | -3 | 26% | 98.5% (active) | -7 | 43% | 36.8% | -2% | 47% | 22.6% | -3 | 51% | 97.5% (active) | -4% | 36% | 58.5% |
| CC(=O)Oc1ccc(C(C)(C)CC(C)(C)C)cc1 | -1 | 62% | 72.2% (active) | -1 | 41% | 95.3% (active) | -1 | 26% | 94.8% (active) | -3% | 42% | 86.3% (active) | 0 | 55% | 85.8% (active) | -1% | 42% | 89.5% (active) |
| Oc1cccc(Oc2cccc(Oc3ccccc3)c2)c1 | 1 | 99% (active) | 99.4% (active) | 1 | 99% (active) | 99.3% (active) | -6 | 99% (active) | 99.5% (active) | -23% | 99% (active) | 99% (active) | 30 | 99% (active) | 99.4% (active) | 2% | 99% (active) | 99.3% (active) |
| CCN(CC)CC(O)c1c(-c2ccccc2)c(-c2ccccc2)c2n1CCC2 (stereo not given) | -4 | 92% (active) | 93.7% (active) | -3 | 96% (active) | 32% | -2 | 83% (active) | 56.7% | -11% | 17% | -4.75% | -3 | 90% (active) | 92.6% (active) | -9% | 92% (active) | 47.6% |
| OC(Cc1ccc2ccccc2c1)CN1CCC(c2ccccc2)CC1 (stereo not given) | 56 | 84% (active) | 89.3% (active) | 37 | 80% (active) | 83.5% (active) | 24 | 76% (active) | 91.2% (active) | 70% (active) | 88% (active) | 90.1% (active) | 67 | 96% (active) | 91.6% (active) | 81% (active) | 94% (active) | 90.5% (active) |
